The panel holds about 83,000 compounds, 20% with a hit somewhere; the sample as a whole holds those more often.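 How to read the values: 0–100, growth inhibition (40 = 60% inhibited); 0, no net growth; -100 to 0, cell death (-40 = 40% of starting cells died; -100 = all dead).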 A number with no mark means an inactive call. Active and inactive are the calls of the source. The calls were made as follows: active = growth percent below 10; inactive = the rest.

One assay relates to IGROV1 ovarian. In words: NCI-60 one-dose screen, 48 h (100 = growth as untreated, 0 = no growth, -100 = all killed). Particulars: 10 µM unless noted.
Regarding `COc1ccc(C(=O)Nc2cccc(C3CCc4c(cc(OC)c(OC)c4OC)O3)c2)cc1` (configuration not stated), the growth was 52%.
Still for that read-out and setting: then `N=C(N)c1ccc(OCCCCCCCCCCOc2ccc(C(=N)N)cc2)cc1`, with -80.7% (active).
Regarding `COc1cc2nc(-c3ccc(Cl)cc3)cc(OCCCN3CCOCC3)c2cc1OC`, the growth was 35.6%.
Still for that read-out and setting: then `Brc1ccc2[nH]cc(-c3cncn3CCc3ccccc3)c2c1`, with 76.9%.

A further assay has as its system OVCAR-3 ovarian. The assay is described as above. The following applies: 10 µM unless noted.
Turning to `N/C(=N\C(N)=N\c1nc2ccccc2s1)c1cccc(Cl)c1`, the growth was 99.2%.
Still for that read-out and setting: then `CCOC(=O)[C@@H](C)C[C@H](Cc1ccccc1)NC(=O)c1csc([C@@H](C[C@H](C(C)C)N(C)C(=O)[C@@H](NC(=O)[C@H]2C[C@H](O[Si](C)(C)C(C)(C)C)CCN2C)C(C)C)OC(C)=O)n1`, with 1.08% [9.25 µM] (active); and `COC(=O)/C=C1\S/C(=N\NC(=O)c2cc3ccc2/C=C\c2ccc(cc2)/C=C\3)N(c2ccccc2)C1=O`, with -6.25% (active); and `NNC(=O)c1ccc(-n2nc(-c3ccccc3)c3ccccc32)cc1`, with 8.87% (active).
On the same count and under the same terms, the figure for `NC(=NCCCOc1ccc(F)cc1)Nc1ccc(I)cc1` is 80.5%; for `N#CC1C(C#N)C(C(=O)c2ccc(Br)cc2)N2c3ccccc3C=CC12` (configuration not stated) it is 75.5%; for `CCN1C(=O)/C(=C/C(=O)OC)S/C1=N\NC(=O)c1cc2ccc1/C=C\c1ccc(cc1)/C=C\2` it is 92.9%.
The same measure, in the same setting: the figure for `COc1ccccc1/C=C1\Oc2cc(OCCN3CCCC3)ccc2C1=O` is 96.2%; for `Cc1cc2nc3c4ccc(Br)cc4n(CCN(C)C)c3nc2cc1C` it is 21.1%.
On to `C/C(=N\Nc1cc(C)nc2ccc(Br)cc12)c1ccc([N+](=O)[O-])cc1`, for which the growth is 26.8%.
Same read-out and setting: the figure for `COc1cc(C2C3CC4CCCC[C@H]4N3[C@@]3(C(=O)Nc4cc(Cl)ccc43)C2C(=O)c2nc3ccccc3[nH]2)cc(OC)c1OC` (some centres not stated) is 69.7%.
Same read-out and setting: the figure for `O=C1OC(Cc2ccccc2)C1c1ccccc1` (configuration not stated) is 110%.
Same read-out and setting: then `CC(Oc1ccc(C(=O)O)cc1C(F)(F)F)c1ccc(Oc2ccccc2)cn1` (configuration not stated), with 104%; and `CC(Sc1nc2ccccc2c(=O)n1CCc1ccc(S(N)(=O)=O)cc1)C(=O)Nc1ccc(Cl)cc1` (configuration not stated), with 99.1%.
For `CC1=CCC(OC(=O)C(C)(O)CCC(O)(C(=O)OC2(C)C=CC(O)(C(C)C)CC2)C(C)C)(C(C)C)CC1` (configuration not stated), the growth was 108%.
The same measure, in the same setting: then `ClC1=C(Br)C(Br)(Br)C(=C(Br)Br)C1(Br)Br`, with 75%; and `C=C1C(=O)O[C@H]2[C@H]1CC/C(CNC(=O)C(C)c1ccc(CC(C)C)cc1)=C\CC[C@@]1(C)O[C@@H]21` (some centres not stated), with -87.9% (active); and `CCCCCN1C=C/C(=C\C(=O)N2CCCc3ccccc32)c2ccccc21`, with 84.5%.
The same measure, in the same setting: then `N#Cc1cc(-c2nc3ccccc3s2)c(=O)n(NS(=O)(=O)c2ccccc2)c1N`, with 114%.
Same read-out and setting: the figure for `CCCOc1ccc(/C=N/Nc2cc(C)nc3ccc(Cl)cc23)cc1` is -27.5% (active); for `Cc1cccc(NC(=O)Nc2ccc(-n3cnc4cc(-c5ccc(O)cc5)ccc43)cc2)c1` it is 20.4%; for `O=c1c2c(c(=O)n1O)c1c3ccc[nH]c3nc1c1nc3[nH]cccc3c12` it is 98.3%.
For `O=C(CNCCN1CCOCC1)N1c2cccc3cccc(c23)N(C(=O)CNCCN2CCOCC2)C1c1cn(-c2ccccc2)nc1-c1cccc([N+](=O)[O-])c1`, the growth is 93.6%.
Same read-out and setting: the figure for `O=Cc1cc2ccccc2nc1Oc1ccc(C(F)(F)F)cc1` is 96.7%; for `COc1ccc(C(=O)/C=C/c2cc3ccccc3n3nnnc23)cc1` it is 113%.
As to `CN1CCN(C(=O)[C@]23CCC(C)(C)C[C@H]2C2=CC[C@@H]4[C@@]5(C)C/C(=C/c6cccnc6)C(=O)C(C)(C)[C@@H]5CC[C@@]4(C)[C@]2(C)CC3)CC1`, the growth is 52.7%.
Still for that read-out and setting: then `CCN(CC)c1ccc(/C=N/NC(=O)CSc2nc3ccccc3c(=O)n2CCc2ccc(S(N)(=O)=O)cc2)c(O)c1`, with 1.89% (active); and `CCCCCCNC(=O)Nc1ccc2cc3ccc(NC(=O)NCCCCCC)cc3nc2c1`, with -5.6% (active); and `CCNC(=O)Oc1ccc(/C(=C(\C)c2ccccc2)c2ccc(OCCN(CC)CC)cc2)cc1`, with 93.7%.
Take `CC/C(=C\c1ccc(OC)cc1)C(=O)c1ccc(OC)cc1`: the growth was 211%.
For the molecule `CCc1ccc(CNc2ccc(N3CCOCC3)c(C(=O)O)c2)cc1`, the growth is 104%.
Still for that read-out and setting: then `Cc1ccc(NS(=O)(=O)c2ccc(-c3cnc(C4CC4)o3)cc2)cc1C(F)(F)F`, with 24.5%.
Same read-out and setting: then `C/C(=N\NC(=O)CSc1nc2ccccc2c(=O)n1CCc1ccc(S(N)(=O)=O)cc1)c1ccccn1`, with 12.5%; and `C=C(CBr)[C@@H]1CC[C@]2(COC(C)=O)CC[C@]3(C)[C@H](CC[C@@H]4[C@@]5(C)CCCNC(C)(C)[C@@H]5CC[C@]43C)[C@@H]12`, with 33.7%; and `COc1ccc(C(=O)Nc2cccc(C3CCc4c(cc(OC)c(OC)c4OC)O3)c2)cc1` (configuration not stated), with 35.3%.
For `N=C(N)c1ccc(OCCCCCCCCCCOc2ccc(C(=N)N)cc2)cc1`, the growth was -92.4% (active).
Turning to `COc1cc2nc(-c3ccc(Cl)cc3)cc(OCCCN3CCOCC3)c2cc1OC`, the growth was 77.8%.
Same read-out and setting: then `Brc1ccc2[nH]cc(-c3cncn3CCc3ccccc3)c2c1`, with 36.7%.
